Data on nine molecules can be found in PubChem BioAssay (NCATS).

In assay [1] the test system is Zika virus NS2B-NS3 protease (linked construct). The experiment in a line: Primary screen NINDS Rhodamine qHTS for Zika virus inhibitors (AID 1347160). Also: % is scaled to controls: 0 for no effect and ±100 for the full control effect; nearly all actives have a fitted effect of over 55% in size. The method in brief: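 Percent inhibition, normalized to uninhibited and enzyme-free controls, is fitted to a 4-parameter Hill equation. Fluorescence change comes from a 15-min cleavage of 1.5 microM bis-peptide Rhodamine110 substrate by 25 nM linked NS2B-NS3 at room temperature.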

The target in assay [2] is Calcium and integrin-binding protein 1 (Homo sapiens) (UniProt Q99828). The experiment in a line: Primary qHTS for Identification of Calcium Integrin Binding Protein 1 (CIB1) Competitor (AID 1508620).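 Also: GST tagged CIB1 binding a fluorescein labelled alphaIIb integrin peptide tracer; top concentration of the series differs between compounds; % is scaled to controls: 0 for no effect and ±100 for the full control effect.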 The method in brief:
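Fluorescence polarization competition: CIB1-GST (1 uM final) preincubated with compound 15 min at room temperature, then FITC-labeled alphaIIb peptide (100 nM final) added for another 15 min. Polarization read at Ex 480/Em 540.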
(Quantitative high-throughput screening tests each substance at several concentrations.)

Assay [3] can be described thus: Primary qHTS for inhibitors of nuclear receptor binding SET domain protein 2 (NSD2) in an isogenic RCH-ACV NSD2 p.E1099K mutant (9B) (AID 1645876). Also: nearly all actives have a fitted effect of over 70% in size. Also: potency is read from the fitted curve at half-maximal effect.
Assay [4] deals with Glutathione peroxidase 1 (Homo sapiens) (UniProt P07203). The experiment in a line: Primary qHTS Assay for Inhibitors of Recombinant Selenoprotein Glutathione Peroxidase 1 (GPX1) (AID 1845191). Also: nearly all actives have a fitted effect of over 65% in size. In a few lines: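 Recombinant GPX1 (10 nM final) was preincubated with compound for 30 min at room temperature, then reacted with 1 mM GSH, 0.5 mM CHP, 0.5 mM NADPH and 100 nM glutathione reductase; NADPH fluorescence (340/450 nm) was read at 0 and 15 min.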

The target in assay [5] is Phospholipid hydroperoxide glutathione peroxidase GPX4 (Homo sapiens) (UniProt P36969). The experiment in a line: Primary qHTS Assay for Inhibitors of Recombinant Selenoprotein Glutathione Peroxidase 4 (GPX4) (AID 1845192). Also: nearly all actives have a fitted effect of over 65% in size. The method in brief:
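GR-coupled readout: 100 nM GR, 1 mM GSH, 0.5 mM NADPH; NADPH fluorescence (ex 340/em 450 nm) read at t=0 and after 15 min RT. GPX4 200 nM, preincubated 30 min with compound; substrate 0.5 mM CHP.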

For assay [6], the target named is Luciferin 4-monooxygenase (Photinus pyralis) (UniProt P08659). The experiment in a line: Primary firefly luciferase (FLuc) qHTS assay for identification of artifact compounds. (AID 1845220).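 Also: plate controls were DMSO vehicle for no effect and no enzyme for full effect; nearly all actives have a fitted effect of over 60% in size.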 Particulars: outcome: dose series up to 54.1 µM unless noted. The method in brief: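 qHTS, 15 min compound preincubation with substrate (10 uM luciferin, 10 uM ATP) at RT, then 10 nM FLuc; 5 min; luminescence; % inhibition vs no-enzyme/DMSO controls, 4-parameter Hill fit.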

Assay [7] in a line: Primary fluorescence-based thiol-reactive (MSTI) qHTS assay for identification of artifact compounds. (AID 1845221). Also: nearly all actives have a fitted effect of over 65% in size. Also: potency is read from the fitted curve at half-maximal effect. In a few lines: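 Probe: MSTI 4 uM, PBS pH 7.4, 2% DMSO. Incubation 1 h, RT, light-protected. Readout fluorescence 525/598 nm.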
Assay [8] deals with Nanoluciferase (engineered Oplophorus gracilirostris luciferase). The experiment in a line: Primary Nanoluciferase (NLuc) qHTS assay for identification of artifact compounds. (AID 1845222).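 Also: 0% = DMSO and -100% = no enzyme.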 The method in brief: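 Luminescence read-out of secreted NLuc in S16 cell conditioned medium (1:55); compounds tested with 15 min RT preincubation, then Nano-Glo substrate 1:100, 5 min. % inhibition vs no-enzyme and DMSO controls, 4-parameter Hill fit.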

The subject of another assay is CRL-7250. The experiment in a line: Cytotoxic Profiling of Annotated Libraries Using Quantitative High-Throughput Screening (AID 1296008). Also: nearly all actives have a fitted effect of over 60% in size. Also: potency is read from the fitted curve at half-maximal effect. As to max response: % is scaled to controls: 0 for no effect and ±100 for the full control effect. To be noted: Five cell lines viability, CellTiter-Glo ATP luminescence, 48-72 h; max response: active compounds read low. The method in brief: (§1)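 Compounds were pin-transferred onto cells and incubated 48 or 72 hr at 37 degree Celsius, 95% humidity. CellTiter-Glo was added, plates sat 10 min at room temperature, then ATP-coupled luminescence was imaged as the viability read-out.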
Background: Cellular ATP, detected with luciferase, serves as a proxy for viable cell number.

A further assay deals with HEK293. Described as above. To be noted: Five cell lines viability, CellTiter-Glo ATP luminescence, 48-72 h; max response: active compounds read low. The method in brief: as §1
The next assay deals with HaCat. Described as above. To be noted: Five cell lines viability, CellTiter-Glo ATP luminescence, 48-72 h; max response: active compounds read low. In a few lines:
as §1

Another assay relates to NIH3T3. The assay is described as above. To be noted: Five cell lines viability, CellTiter-Glo ATP luminescence, 48-72 h; max response: active compounds read low. In a few lines: as §1
The next assay deals with C33A. The experiment in a line: Primary qHTS to identify gynecologic anti-cancer compounds using libraries of approved drugs and bioactive compounds (AID 1345084). Also: nearly all actives have a fitted effect of over 55% in size. Also: potency is read from the fitted curve at half-maximal effect. Particulars: Gynecologic cancer cell panel viability, ATPlite luminescence, 48 h; series mostly up to 57.5 µM. In a few lines:
(§2)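 Cell viability after 48 h drug treatment, ATPlite luminescence readout; five doses.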

For the next assay, the system named is CASKI. Described as above. To be noted: Gynecologic cancer cell panel viability, ATPlite luminescence, 48 h; series mostly up to 57.5 µM. In a few lines:
as §2

A further assay concerns Es-2. The assay is described as above. To be noted: Gynecologic cancer cell panel viability, ATPlite luminescence, 48 h; series mostly up to 57.5 µM. The method in brief:
as §2

For the next assay, the system named is Hek293T. Described as above. To be noted: Gynecologic cancer cell panel viability, ATPlite luminescence, 48 h, control line for the selectivity index; series mostly up to 57.5 µM. In a few lines: as §2
Another assay deals with OV90. The assay is described as above. To be noted: Gynecologic cancer cell panel viability, ATPlite luminescence, 48 h; series mostly up to 57.5 µM. In a few lines: as §2
Another assay concerns PA-1. The assay is described as above. To be noted: Gynecologic cancer cell panel viability, ATPlite luminescence, 48 h; series mostly up to 57.5 µM. The method in brief:
as §2

A further assay has as its system Tov-21-G. Described as above. Particulars: Gynecologic cancer cell panel viability, ATPlite luminescence, 48 h; series mostly up to 57.5 µM. The method in brief:
as §2

Another assay relates to Tov112D. The description is as above. To be noted: Gynecologic cancer cell panel viability, ATPlite luminescence, 48 h; series mostly up to 57.5 µM. The method in brief: as §2

Unmarked numbers belong to inactive results. Records with an inconclusive call do not appear. Active and inactive are the calls of the source. Calls follow the shape of the dose curve; as a rule, active = well fitted curve in the direction sought with a large enough effect; inconclusive = small, poorly fitted or top-dose-only effect, or another doubt; inactive = no such curve, though single readings can be large; an effect the other way counts as inactive or inconclusive.

Glutathione peroxidase 1 (Homo sapiens), sequence (P07203 whole entry, looked up): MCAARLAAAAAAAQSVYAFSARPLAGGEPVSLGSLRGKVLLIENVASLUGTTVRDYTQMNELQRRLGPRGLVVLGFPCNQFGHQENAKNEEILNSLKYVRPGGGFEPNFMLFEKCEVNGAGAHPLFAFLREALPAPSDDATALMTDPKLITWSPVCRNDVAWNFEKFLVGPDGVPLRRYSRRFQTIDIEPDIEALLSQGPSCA
Calcium and integrin-binding protein 1 (Homo sapiens), sequence (Q99828 whole entry, looked up): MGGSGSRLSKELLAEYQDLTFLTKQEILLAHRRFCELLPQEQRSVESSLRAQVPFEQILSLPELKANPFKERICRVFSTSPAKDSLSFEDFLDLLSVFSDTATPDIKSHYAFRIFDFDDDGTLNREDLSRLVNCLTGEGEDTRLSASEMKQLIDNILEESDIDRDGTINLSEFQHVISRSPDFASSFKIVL
Phospholipid hydroperoxide glutathione peroxidase GPX4 (Homo sapiens), sequence (P36969 whole entry, looked up): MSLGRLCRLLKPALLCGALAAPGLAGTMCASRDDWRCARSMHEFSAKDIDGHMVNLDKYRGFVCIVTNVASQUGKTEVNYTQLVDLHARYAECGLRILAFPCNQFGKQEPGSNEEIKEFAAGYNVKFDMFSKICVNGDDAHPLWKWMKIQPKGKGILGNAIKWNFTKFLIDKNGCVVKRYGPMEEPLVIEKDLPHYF

Consider `Cc1c(N2C(=O)[C@@H]3[C@H](O)CCN3C2=O)ccc(C#N)c1Cl`, for which the Potency result in assay [1], in assay [2], in assay [3], in assay [4], in assay [5] and in assay [7] was “inactive” each time. The Potency entry (in assay [8]; with C33A; in the assay with CASKI; in the assay with Es-2; with Hek293T; with OV90) was “inactive” throughout. Also, the Potency entry with PA-1, with Tov-21-G and with Tov112D was “inactive” each time. Moreover, the molecule was classed as inactive (in assay [6]; with HaCat). For the same molecule, the max response in the assay with CRL-7250 was -13.8%; in the assay on HEK293 it was -6.16%; with NIH3T3, -8.96%.

Consider `C/C=C1/CN2CC[C@]34C(=Nc5ccc(OC)cc53)C2C[C@@H]1C4(CO)C(=O)OC` (some centres not stated), for which the Potency entry in [1], in assay [2], in [3], in assay [4], in assay [5] and in assay [7] was “inactive” each time. Moreover, the Potency result (in [8]; in the assay with C33A; in the assay with CASKI; in the assay on Es-2; with Hek293T; in the assay with OV90) was “inactive” in each case. For the same molecule, the Potency entry with PA-1, in the assay on Tov-21-G and in the assay with Tov112D was “inactive” each time. Further, the outcome (in assay [6]; in the assay on HaCat) was inactive. In addition, the max response in the assay on CRL-7250 was 0.729%; with HEK293, 4.62%; in the assay with NIH3T3, 4.25%.

On to `C=CC(C)(C)c1[nH]c2c(CC=C(C)C)cc(CC=C(C)C)cc2c1C[C@@H]1NC(=O)[C@H](C)NC1=O`, for which the Potency entry in [1], in assay [2], in assay [3], in assay [4], in [5] and in [7] was “inactive” throughout. Besides, the Potency result (in [8]; in the assay with C33A; in the assay on CASKI; in the assay with Es-2; in the assay with Hek293T; with OV90) was “inactive” throughout. The Potency result with PA-1, in the assay on Tov-21-G and in the assay on Tov112D was “inactive” each time. Also, the molecule was classed as inactive in assay [6]. Also, the max response in the assay with CRL-7250 was 3.03%; in the assay with HEK293, -8.14%; in the assay with HaCat, -1.56%; in the assay on NIH3T3, 2.77%.

As for `CN1CCc2cc3c(cc2C1C1OC(=O)c2c1ccc1c2OCO1)OCO3` (configuration not stated), the Potency entry in assay [1], in [2], in [3], in assay [4], in assay [5] and in assay [7] was “inactive” each time. Moreover, the Potency result (in assay [8]; in the assay with C33A; in the assay on CASKI; in the assay with Es-2; in the assay on Hek293T; in the assay with OV90) was “inactive” throughout. Besides, the Potency entry with PA-1, with Tov-21-G and with Tov112D was “inactive” throughout. Also, the max response is -4.88% with CRL-7250, 1.39% in the assay on HEK293, -1.45% with HaCat and 0.735% in the assay with NIH3T3.

Take `C=C1[C@@]23C(=O)O[C@H](C)[C@]24O[C@@]2(C(=C)[C@]5(C=CC(=O)OC5(C)C)CC[C@]32C)[C@H](O)[C@@]1(C)OC4=O`: the Potency entry in [2], in assay [3], in assay [4], in [5], in assay [7] and in [8] was “inactive” throughout. Further, the Potency entry in the assay with C33A, in the assay on CASKI, with Es-2, with Hek293T, in the assay on OV90 and with PA-1 was “inactive” throughout. The Potency entry with Tov-21-G and in the assay with Tov112D was “inactive” in each case. Further, the molecule was classed as inactive (in assay [6]; with HaCat). For the same molecule, the values for the max response in the assay with CRL-7250, with HEK293 and in the assay with NIH3T3 were -20.6%, -10.4% and 0.197%, respectively.

As to `COc1cc(O)c2c(c1)/C=C/C[C@@H](O)[C@@H](O)C(=O)CCC[C@H](C)OC2=O`, the Potency result in assay [1], in assay [2], in assay [4], in [5], in assay [7] and in assay [8] was “inactive” throughout. Besides, the Potency entry in the assay on C33A, in the assay with CASKI, in the assay with Es-2, with Hek293T, with OV90 and in the assay with PA-1 was “inactive” throughout. In addition, the Potency entry with Tov-21-G and in the assay with Tov112D was “inactive” each time. In addition, the result in assay [6] was inactive. Moreover, in the assay on CRL-7250, the Potency was 14300 nM (active). Further, the figures for the max response in the assay on HEK293, in the assay on HaCat and with NIH3T3 were 0.301%, -18.3% and -5.04%, respectively.

As for `Cc1cccc(NC(=O)N[C@H]2CN(C)c3ccccc3C(c3ccccc3)=N2)c1`, the Potency entry (in assay [1]; in assay [4]; in [5]; in assay [7]; in the assay with C33A; in the assay on CASKI) was “inactive” each time. Also, the Potency entry in the assay on Es-2, with Hek293T, in the assay on OV90, in the assay with PA-1, in the assay with Tov-21-G and in the assay on Tov112D was “inactive” throughout. Besides, the molecule was called inactive (in assay [6]; with HaCat). The max response in the assay on CRL-7250 was -1.7%; in the assay with HEK293 it was -2.16%; with NIH3T3, -5.29%.

Turning to `COc1cc(N2CCN(C)CC2)ccc1N`, the Potency entry (in assay [1]; in assay [2]; in [4]; in assay [5]; in [8]; with C33A) was “inactive” each time. Further, the Potency result in the assay with CASKI, with Es-2, with Hek293T, in the assay with OV90, with PA-1 and in the assay on Tov-21-G was “inactive” throughout. Besides, the Potency result with Tov112D was “inactive”. Besides, in [6], the call was inactive. Further, in [7], the Potency is 1190 nM (active). Moreover, the max response in the assay with CRL-7250 was 0.376%; in the assay with HEK293, -21.4%; in the assay with HaCat, 1.34%; with NIH3T3 it was -6.74%.

For the molecule `C[C@H]1O[C@@H](O[C@H]2CC[C@]3(C=O)C4CC[C@]5(C)[C@@H](C6=CC(=O)OC6)CC[C@]5(O)[C@@H]4CC[C@]3(O)C2)C[C@@H](O)[C@@H]1O` (some centres not stated), the Potency result in assay [1], in assay [2], in assay [4], in assay [5], in assay [7] and in assay [8] was “inactive” in each case. Further, the Potency is 31.7 nM (active) in assay [3]; 22.4 nM (active) in the assay on CRL-7250; 25.2 nM (active) with HEK293; 502 nM (active) in the assay with HaCat; 89.1 nM (active) in the assay with C33A; 355 nM (active) with CASKI. In addition, the Potency in the assay with Es-2 is 141 nM (active); in the assay on Hek293T, 141 nM (active); in the assay on OV90, 316 nM (active); in the assay with Tov-21-G, 126 nM (active); with Tov112D it was 25.1 nM (active). Also, the result in assay [6] was inactive. Moreover, the max response with NIH3T3 was -1.6%.
